Whole data set: some 16,000 sequences, median “rpm ratio (pull-down/input)” near 0.5, cut for the highest 2% near 5.5. For the sample, the highest values were picked, then their nearest neighbours and some sequences at random.
The sequences below were run against T1, MBP-FoxP3dN (Mus musculus, UniProt Q99JB6 188-423) (assay: PD-seq (MBP pull-down with sequencing); 20 mM Tris-HCl pH 7.5, 100 mM NaCl, 1.5 mM MgCl2, 0.4 uM protein, 0.1 uM dsDNA library, 30 min, room temperature, amylose pull-down; high values mean tight binding). Conditions: protein: recombinant; tags: His6-MBP; chain copies: 2; dsDNA, one strand shown.
T1 sequence: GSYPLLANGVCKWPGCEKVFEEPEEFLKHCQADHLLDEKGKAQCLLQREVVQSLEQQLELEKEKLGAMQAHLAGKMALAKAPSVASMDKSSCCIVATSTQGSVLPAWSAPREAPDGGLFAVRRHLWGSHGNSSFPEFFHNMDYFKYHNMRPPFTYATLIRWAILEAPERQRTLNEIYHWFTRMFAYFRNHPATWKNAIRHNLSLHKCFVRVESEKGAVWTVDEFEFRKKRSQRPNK
How it was run: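 Protein and DNA were mixed at 0.4 µM and 0.1 µM and held for 30 min at room temperature in Tris pH 7.5 buffer with NaCl and MgCl2; the protein was a His6-MBP-tagged, N-terminally truncated mouse FoxP3 or FoxP1 fragment from E. coli, and the DNA a Klenow-filled double-stranded degenerate library. Amylose resin captured the complexes, which were washed three times. Binding is read as reads-per-million enrichment of pull-down versus input after Illumina sequencing, with replicates pooled.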
For “GATGATTGTTCTCCCAGCTGATGAATTCCGCAAATCGAGTAAACAAATTTTCCTAATCTTTCTGTTCAAGCGCCATCTAC”, the binding signal was 0.692 RPM ratio (pull-down/input). For “GATGATTGTTCTCCCAGCTGATGAATTGTATATTTCGAGTAAACAAATTTTCCTAATCTTTCTGTTCAAGCGCCATCTAC”, the binding signal was 3.17 RPM ratio (pull-down/input). In the case of “GATGATTGTTCTCCCAGCTGATGAATTCCTTAGCTCGAGTAAACAAATTTTCCTAATCTTTCTGTTCAAGCGCCATCTAC”, the binding signal is reported as 0.222 RPM ratio (pull-down/input). For “GATGATTGTTCTCCCAGCTGATGAATTTGCATTTTCGAGTAAACAAATTTTCCTAATCTTTCTGTTCAAGCGCCATCTAC”, the binding signal was 5.38 RPM ratio (pull-down/input). “GATGATTGTTCTCCCAGCTGATGAATTTGTTGGTTCGAGTAAACAAATTTTCCTAATCTTTCTGTTCAAGCGCCATCTAC” was tested, and the binding signal was 7.67 RPM ratio (pull-down/input). With “GATGATTGTTCTCCCAGCTGATGAATTTTATGCATCGAGTAAACAAATTTTCCTAATCTTTCTGTTCAAGCGCCATCTAC” the binding signal was 1.54 RPM ratio (pull-down/input). “GATGATTGTTCTCCCAGCTGATGAATTTGTATATTCGAGTAAACAAATTTTCCTAATCTTTCTGTTCAAGCGCCATCTAC” was tested, and the binding signal was 6.34 RPM ratio (pull-down/input). “GATGATTGTTCTCCCAGCTGATGAATTGTTTATATCGAGTAAACAAATTTTCCTAATCTTTCTGTTCAAGCGCCATCTAC” was tested, and the binding signal was 5.7 RPM ratio (pull-down/input). In the case of “GATGATTGTTCTCCCAGCTGATGAATTGATTATGTCGAGTAAACAAATTTTCCTAATCTTTCTGTTCAAGCGCCATCTAC”, the binding signal is reported as 1.86 RPM ratio (pull-down/input). With “GATGATTGTTCTCCCAGCTGATGAATTGCGCATCTCGAGTAAACAAATTTTCCTAATCTTTCTGTTCAAGCGCCATCTAC” the binding signal was 8.03 RPM ratio (pull-down/input). In the case of “GATGATTGTTCTCCCAGCTGATGAATTCCAGCATTCGAGTAAACAAATTTTCCTAATCTTTCTGTTCAAGCGCCATCTAC”, the binding signal is reported as 4.11 RPM ratio (pull-down/input). With “GATGATTGTTCTCCCAGCTGATGAATTTGTCTATTCGAGTAAACAAATTTTCCTAATCTTTCTGTTCAAGCGCCATCTAC” the binding signal was 5.7 RPM ratio (pull-down/input). In the case of “GATGATTGTTCTCCCAGCTGATGAATTCGTATCGTCGAGTAAACAAATTTTCCTAATCTTTCTGTTCAAGCGCCATCTAC”, the binding signal is reported as 1.53 RPM ratio (pull-down/input). In the case of “GATGATTGTTCTCCCAGCTGATGAATTGGATGGCTCGAGTAAACAAATTTTCCTAATCTTTCTGTTCAAGCGCCATCTAC”, the binding signal is reported as 0.46 RPM ratio (pull-down/input). “GATGATTGTTCTCCCAGCTGATGAATTGGATCCGTCGAGTAAACAAATTTTCCTAATCTTTCTGTTCAAGCGCCATCTAC” was tested, and the binding signal was 0.219 RPM ratio (pull-down/input). With “GATGATTGTTCTCCCAGCTGATGAATTGATTCAGTCGAGTAAACAAATTTTCCTAATCTTTCTGTTCAAGCGCCATCTAC” the binding signal was 0.28 RPM ratio (pull-down/input). In the case of “GATGATTGTTCTCCCAGCTGATGAATTGTCCTATTCGAGTAAACAAATTTTCCTAATCTTTCTGTTCAAGCGCCATCTAC”, the binding signal is reported as 0.45 RPM ratio (pull-down/input). With “GATGATTGTTCTCCCAGCTGATGAATTATGTATGTCGAGTAAACAAATTTTCCTAATCTTTCTGTTCAAGCGCCATCTAC” the binding signal was 4.99 RPM ratio (pull-down/input). In the case of “GATGATTGTTCTCCCAGCTGATGAATTTCCGCCGTCGAGTAAACAAATTTTCCTAATCTTTCTGTTCAAGCGCCATCTAC”, the binding signal is reported as 0.555 RPM ratio (pull-down/input). With “GATGATTGTTCTCCCAGCTGATGAATTTCGTGCATCGAGTAAACAAATTTTCCTAATCTTTCTGTTCAAGCGCCATCTAC” the binding signal was 1.22 RPM ratio (pull-down/input). “GATGATTGTTCTCCCAGCTGATGAATTTTTCCGTTCGAGTAAACAAATTTTCCTAATCTTTCTGTTCAAGCGCCATCTAC” was tested, and the binding signal was 0.238 RPM ratio (pull-down/input). In the case of “GATGATTGTTCTCCCAGCTGATGAATTAGCCACTTCGAGTAAACAAATTTTCCTAATCTTTCTGTTCAAGCGCCATCTAC”, the binding signal is reported as 1.09 RPM ratio (pull-down/input). In the case of “GATGATTGTTCTCCCAGCTGATGAATTGTTATCCTCGAGTAAACAAATTTTCCTAATCTTTCTGTTCAAGCGCCATCTAC”, the binding signal is reported as 2.64 RPM ratio (pull-down/input). “GATGATTGTTCTCCCAGCTGATGAATTACTGGGGTCGAGTAAACAAATTTTCCTAATCTTTCTGTTCAAGCGCCATCTAC” was tested, and the binding signal was 0.231 RPM ratio (pull-down/input). With “GATGATTGTTCTCCCAGCTGATGAATTTTTTGTATCGAGTAAACAAATTTTCCTAATCTTTCTGTTCAAGCGCCATCTAC” the binding signal was 0.521 RPM ratio (pull-down/input). “GATGATTGTTCTCCCAGCTGATGAATTTTGAGCATCGAGTAAACAAATTTTCCTAATCTTTCTGTTCAAGCGCCATCTAC” was tested, and the binding signal was 0.906 RPM ratio (pull-down/input). “GATGATTGTTCTCCCAGCTGATGAATTCCGATTGTCGAGTAAACAAATTTTCCTAATCTTTCTGTTCAAGCGCCATCTAC” was tested, and the binding signal was 1.93 RPM ratio (pull-down/input). In the case of “GATGATTGTTCTCCCAGCTGATGAATTTATTGATTCGAGTAAACAAATTTTCCTAATCTTTCTGTTCAAGCGCCATCTAC”, the binding signal is reported as 5.78 RPM ratio (pull-down/input). In the case of “GATGATTGTTCTCCCAGCTGATGAATTTTTCGCCTCGAGTAAACAAATTTTCCTAATCTTTCTGTTCAAGCGCCATCTAC”, the binding signal is reported as 0.467 RPM ratio (pull-down/input). “GATGATTGTTCTCCCAGCTGATGAATTTTGTTCCTCGAGTAAACAAATTTTCCTAATCTTTCTGTTCAAGCGCCATCTAC” was tested, and the binding signal was 1.64 RPM ratio (pull-down/input). “GATGATTGTTCTCCCAGCTGATGAATTGCAGCCTTCGAGTAAACAAATTTTCCTAATCTTTCTGTTCAAGCGCCATCTAC” was tested, and the binding signal was 2.83 RPM ratio (pull-down/input). “GATGATTGTTCTCCCAGCTGATGAATTGCTTGTCTCGAGTAAACAAATTTTCCTAATCTTTCTGTTCAAGCGCCATCTAC” was tested, and the binding signal was 1.71 RPM ratio (pull-down/input). With “GATGATTGTTCTCCCAGCTGATGAATTTCTTAGCTCGAGTAAACAAATTTTCCTAATCTTTCTGTTCAAGCGCCATCTAC” the binding signal was 0.342 RPM ratio (pull-down/input). In the case of “GATGATTGTTCTCCCAGCTGATGAATTTGCGTATTCGAGTAAACAAATTTTCCTAATCTTTCTGTTCAAGCGCCATCTAC”, the binding signal is reported as 4.16 RPM ratio (pull-down/input). In the case of “GATGATTGTTCTCCCAGCTGATGAATTTATTGACTCGAGTAAACAAATTTTCCTAATCTTTCTGTTCAAGCGCCATCTAC”, the binding signal is reported as 5.75 RPM ratio (pull-down/input). In the case of “GATGATTGTTCTCCCAGCTGATGAATTCCACCTATCGAGTAAACAAATTTTCCTAATCTTTCTGTTCAAGCGCCATCTAC”, the binding signal is reported as 0.432 RPM ratio (pull-down/input). In the case of “GATGATTGTTCTCCCAGCTGATGAATTTCACGCATCGAGTAAACAAATTTTCCTAATCTTTCTGTTCAAGCGCCATCTAC”, the binding signal is reported as 1.01 RPM ratio (pull-down/input). With “GATGATTGTTCTCCCAGCTGATGAATTACTCATCTCGAGTAAACAAATTTTCCTAATCTTTCTGTTCAAGCGCCATCTAC” the binding signal was 0.431 RPM ratio (pull-down/input). For “GATGATTGTTCTCCCAGCTGATGAATTTTGTTGCTCGAGTAAACAAATTTTCCTAATCTTTCTGTTCAAGCGCCATCTAC”, the binding signal was 5.63 RPM ratio (pull-down/input). In the case of “GATGATTGTTCTCCCAGCTGATGAATTCAGCAACTCGAGTAAACAAATTTTCCTAATCTTTCTGTTCAAGCGCCATCTAC”, the binding signal is reported as 4.78 RPM ratio (pull-down/input).

Reference: PMC12820563, “FoxP3 forms a head-to-head dimer in vivo and stabilizes its multimerization on adjacent microsatellites”
